# In PubChem BioAssay (EPA / NIEHS):
# Results filed as inconclusive are left out. Activity calls are given as the source filed them. Rule for the calls: active = hit-call score of the fitted dose curve at least 0.9, where 1 is the maximum; inconclusive = response in the unintended direction; inactive = score below 0.9.
# Test system: not listed separately
# Test: TOX21_p53_BLA_p4_viability: Viability Assessment in the Tox21 HCT-116 p53 Agonism Beta-lactamase Assay, Phase 4 (AID 2283597);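 note: hits lower the luminescence signal meaning cytotoxicity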
# In short: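 Compound exposure of HCT116 cells lasts 16 h at 37C, 5% CO2, with DMSO stocks diluted 217-fold. Cellular ATP is then quantified by CellTiter-Glo luminescence after 30 min at room temperature.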
Structure (SMILES),outcome,AC50
O=S(=O)(O)c1cc(O)c(O)c(S(=O)(=O)O)c1,inactive,
O=C(Nc1cccc(Cl)c1)OCC#CCCl,,56.1 µM (active)
CCCCCCCC(=O)N(C)C,inactive,
CC1=CC(=O)[C@H]2C[C@@H]1C2(C)C,inactive,
CCO[Si](CC)(OCC)OCC,inactive,
O=S(=O)(O)c1cc(S(=O)(=O)O)c2c(N=Nc3ccccc3)c(O)ccc2c1,inactive,
CCCC(O)C(CC)CO (stereo unspecified),inactive,
CCCCC(CC)COC(=O)COc1ccc(Cl)cc1C (stereo unspecified),inactive,
CC(=O)c1cccnc1,inactive,
CCC(=O)OC(C)(C)C1CC=C(C)CC1 (stereo unspecified),inactive,
CC(C)=CCCC(C)=CC(=O)O,inactive,
N#CCCCC(C#N)CCC#N (stereo unspecified),inactive,
C[Si]1(C)N[Si](C)(C)N[Si](C)(C)N1,inactive,
O=C(C=Cc1ccccc1)OCCCc1ccccc1,inactive,
CCC(C)(CCCC(C)C)OC(C)=O (stereo unspecified),inactive,
CNC(=C[N+](=O)[O-])NCCSCc1ccc(CN(C)C)o1,inactive,
CC(C)Cc1ccc(C(C)C(=O)O)cc1 (stereo unspecified),inactive,
CCCCCCCCCCCCS,inactive,
C=C(C)C(=O)OCCC[Si](OC)(OC)OC,inactive,
CCCCC1CCCCC(=O)O1 (stereo unspecified),inactive,
CN(C)CCCNCCCN(C)C,inactive,

# Target: Cellular tumor antigen p53 (Homo sapiens) (UniProt P04637)
# Sequence (P04637 whole entry, looked up): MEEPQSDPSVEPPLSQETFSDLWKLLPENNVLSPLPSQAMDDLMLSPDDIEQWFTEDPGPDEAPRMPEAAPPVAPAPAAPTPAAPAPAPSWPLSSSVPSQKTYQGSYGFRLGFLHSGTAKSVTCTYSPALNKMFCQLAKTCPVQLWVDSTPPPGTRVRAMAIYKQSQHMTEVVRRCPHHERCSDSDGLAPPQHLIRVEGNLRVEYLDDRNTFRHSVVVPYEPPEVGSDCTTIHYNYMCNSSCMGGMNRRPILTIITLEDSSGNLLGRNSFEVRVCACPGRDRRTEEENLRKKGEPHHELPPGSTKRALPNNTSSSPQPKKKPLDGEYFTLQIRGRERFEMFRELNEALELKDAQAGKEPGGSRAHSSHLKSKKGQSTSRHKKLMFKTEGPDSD
# Test: TOX21_p53_BLA_p5_ratio: Tox21 HCT-116 p53 Agonism Beta-lactamase Assay, Ratio, Phase 5 (AID 2283599)
# In short: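 Beta-lactamase reporter ratio (blue 460 nm over green 530 nm, 405 nm excitation) after 2 h CCF4-AM loading, in HCT-116 cells exposed 16 h at 37 C to compounds pinned at 217-fold dilution. Increases relative to DMSO baseline scored.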
Structure (SMILES),outcome,AC50
C=CCOC(=O)/C=C\C(=O)OCC=C,inactive,
O=C(Nc1cccc(Cl)c1)OCC#CCCl,,14.1 µM (active)
CCCCCCCC(=O)N(C)C,inactive,
CC1=CC(=O)[C@H]2C[C@@H]1C2(C)C,inactive,
CCCC(O)C(CC)CO (stereo unspecified),inactive,
CC(C)=CC(=O)O,inactive,
CCCCCC#CC(=O)OC,inactive,
C=CCS(=O)(=O)O,inactive,
CC(C)N1C(=O)c2ccccc2C1=O,inactive,
c1ccc(-c2nn[nH]n2)cc1,inactive,
N#CCCCC(C#N)CCC#N (stereo unspecified),inactive,
C[Si]1(C)N[Si](C)(C)N[Si](C)(C)N1,inactive,
CC(C)(C)c1cccc(O)c1,inactive,
C=COCC1CCC(COC=C)CC1 (stereo unspecified),inactive,
O=C(C=Cc1ccccc1)OCCCc1ccccc1,inactive,
CC(C)COC(=O)c1ccccc1,inactive,
CCC(C)(CCCC(C)C)OC(C)=O (stereo unspecified),inactive,
CCOC(=O)CCCCCCCCC(=O)OCC,inactive,
CCCCCCCCCCCCS,inactive,
C=C(C)C(=O)OCCC[Si](OC)(OC)OC,inactive,
